Tests used:
Details in all cases: concentration: 1 μM, replicates: in singlicate; n = 1
[1] = test system: T1, ASK2
T1 construct: gene MAP3K6

[2] = test system: AURKA
[3] = test system: AURKB
[4] = test system: AURKC
[5] = test system: AXL
[6] = test system: T2, BIKE
T2 construct: gene BMP2K

[7] = test system: BLK
[8] = test system: BMPR1A
[9] = test system: BMPR1B
[10] = test system: BMPR2
[11] = test system: BMX
[12] = test system: BRAF
[13] = test system: T3, BRK
T3 construct: gene PTK6

[14] = test system: BRSK1
[15] = test system: BRSK2
[16] = test system: BTK
[17] = test system: BUB1
[18] = test system: CAMK1B
[19] = test system: CAMK1D
[20] = test system: CAMK1G
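Also: KINOMEscan kinase panel screen.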

Row | Structure (SMILES) | %Inh [1] [%] | %Inh [2] [%] | %Inh [3] [%] | %Inh [4] [%] | %Inh [5] [%] | %Inh [6] [%] | %Inh [7] [%] | %Inh [8] [%] | %Inh [9] [%] | %Inh [10] [%] | %Inh [11] [%] | %Inh [12] [%] | %Inh [13] [%] | %Inh [14] [%] | %Inh [15] [%] | %Inh [16] [%] | %Inh [17] [%] | %Inh [18] [%] | %Inh [19] [%] | %Inh [20] [%]
1 | Cc1ccc(NC(=O)c2ccc(Cl)c(Cl)c2)cc1-c1ccc(C(=O)Nc2ccncc2)cc1 [GSK1398460] | 0 | 7 | 1 | 67 | 100 | 40 | 45 | 0 | 0 | 0 | 6 | 34 | 10 | 7 | 10 | 0 | 6 | 28 | 24 | 0
2 | COc1cc(Nc2ccnc3cc(-c4ccncc4)ccc23)cc(OC)c1OC.Cl [GW494610] | 0 | 0 | 82 | 27 | 31 | 0 | 94.9 | 62 | 99 | 10 | 37 | 60 | 19 | 0 | 9 | 90 | 42 | 2 | 0 | 9
3 | Cc1ccc(-c2ccc3occ(-c4ccc(S(C)=O)cc4)c3c2)nn1 (centres unmarked) | 0 | 0 | 3 | 0 | 0 | 0 | 0 | 15 | 0 | 0 | 0 | 0 | 0 | 0 | 0 | 0 | 5 | 14 | 15 | 7
4 | CN(c1ccc2c(c1)nc(NCc1ccccc1)n2C)c1ccnc(Nc2ccc(CS(C)(=O)=O)cc2)n1.Cl [GW811603] | 0 | 87 | 79 | 63 | 85 | 24 | 39 | 0 | 4 | 22 | 0 | 96.8 | 79 | 0 | 0 | 64 | 0 | 46 | 5 | 0
5 | CC(C)(C)c1ccc(C(=O)Nc2cn3cc(-n4ccnc4)ccc3n2)cc1 | 6 | 0 | 24 | 0 | 0 | 0 | 0 | 3 | 0 | 8 | 0 | 19 | 15 | 31 | 0 | 0 | 7 | 0 | 6 | 7
6 | Cc1ccc(NC(=O)c2cccc(N3CCCCC3)c2)cc1-c1ccc(C(=O)NCC2CC2)cc1 [GSK1917008] | 11 | 0 | 0 | 7 | 5 | 13 | 72 | 0 | 2 | 0 | 26 | 88 | 22 | 6 | 3 | 0 | 23 | 27 | 11 | 0
7 | CN(c1ccc(NC(=O)Nc2cccc(Cl)c2)cc1)c1ccnc(N)n1.Cl [GW830707] | 15 | 28 | 68 | 70 | 37 | 4 | 0 | 0 | 0 | 52 | 0 | 0 | 8 | 0 | 12 | 0 | 30 | 15 | 5 | 0
8 | CCNc1nccc(-c2c(-c3ccc(F)cc3)ncn2C2CCN(C)CC2)n1 | 0 | 0 | 0 | 8 | 0 | 13 | 3 | 0 | 0 | 0 | 6 | 0 | 0 | 0 | 0 | 0 | 63 | 0 | 17 | 5
9 | CC(C)c1nc(-c2cccc(NS(=O)(=O)c3c(F)cccc3F)c2)c(-c2ccnc(Nc3ccc(N4CCOCC4)nc3)n2)s1.Cl [GSK1723980] | 20 | 41 | 42 | 50 | 74 | 19 | 99.8 | 67 | 99.7 | 0 | 94 | 100 | 96.4 | 16 | 37 | 41 | 93.1 | 13 | 32 | 2
10 | Cc1nn2c(=O)cc(N3CCO[C@H](C)C3)nc2n1Cc1cccc(Cl)c1Cl [GSK2373693] | 0 | 35 | 17 | 6 | 4 | 17 | 17 | 35 | 0 | 35 | 15 | 2 | 13 | 3 | 0 | 0 | 28 | 42 | 9 | 0
11 | CCn1cnc2c(NCc3ccccc3)ncnc21 [SKF-96418] | 0 | 0 | 41 | 0 | 0 | 0 | 16 | 0 | 0 | 48 | 0 | 9 | 0 | 0 | 0 | 0 | 50 | 0 | 1 | 0
12 | CN1CCN(Cc2ccc(NC(=O)Nc3ccc(N(C)c4ccnc(Nc5ccc(CS(C)(=O)=O)cc5)n4)cc3)cc2)CC1.Cl [GW827654] | 4 | 99.9 | 99.7 | 98.5 | 99.3 | 93.2 | 94.1 | 44 | 96.2 | 87 | 69 | 0 | 8 | 19 | 10 | 60 | 51 | 42 | 27 | 23
13 | COc1cccc(CC(=O)N2CCc3cc(-c4cn(C)c5ncnc(N)c45)ccc32)c1 [GSK2608899] | 12 | 52 | 87 | 48 | 96.2 | 21 | 36 | 6 | 6 | 0 | 0 | 6 | 53 | 8 | 0 | 0 | 0 | 43 | 19 | 20
14 | Cc1cc(-c2c(-c3ccc(F)cc3)ncn2CCCN2CCOCC2)nc(N)n1 [SB-222517] | 14 | 28 | 39 | 3 | 0 | 0 | 8 | 20 | 0 | 35 | 5 | 0 | 0 | 0 | 17 | 0 | 0 | 0 | 12 | 44
15 | c1ccc(Oc2ccc(Nc3ccnc4cc(-c5ccc(CN6CCCCC6)o5)ccc34)cc2)nc1 [GW567143] | 24 | 10 | 80 | 44 | 8 | 8 | 95.5 | 0 | 0 | 0 | 6 | 2 | 96.5 | 6 | 0 | 0 | 18 | 0 | 19 | 0
16 | Nc1cccc(-c2ccc3c(N)n[nH]c3c2)c1 [GSK2193613] | 0 | 10 | 0 | 46 | 0 | 82 | 87 | 0 | 89 | 3 | 5 | 0 | 8 | 58 | 51 | 0 | 21 | 21 | 25 | 4
17 | O=C1NC(=O)C(c2ccccc2Cl)=C1Nc1cccc(Cl)c1 [SB-342409] | 0 | 0 | 22 | 0 | 0 | 15 | 2 | 0 | 0 | 0 | 19 | 0 | 22 | 0 | 0 | 0 | 22 | 3 | 21 | 18
18 | CN(c1ccc(F)c(NC(=O)c2cccc(OC(C)(C)C#N)c2Cl)c1)c1ccc2nc(NC(=O)C3CC3)sc2n1 | 6 | 22 | 4 | 0 | 6 | 0 | 96.3 | 0 | 0 | 0 | 0 | 94 | 0 | 4 | 0 | 22 | 34 | 0 | 0 | 2
19 | N#Cc1cnc2cc(-c3cnc(CNCCN4CCOCC4)s3)ccc2c1Nc1ccc(Oc2ccccc2)cc1 [GW664114] | 9 | 0 | 39 | 25 | 98 | 9 | 99 | 0 | 0 | 8 | 62 | 0 | 0 | 0 | 44 | 93.9 | 37 | 24 | 12 | 24
